Experimental data reported in article PMC5913336, “True equilibrium measurement of transcription factor-DNA binding affinities using automated polarization microscopy”.

Each sequence was assayed against Cic (Drosophila melanogaster, UniProt Q9U1H0 483-565) (assay: FP; 33 mM phosphate pH 7.0, 90 mM NaCl, 0.01% Tween 20, 0.1 mM DTT, 0.5% agarose; room temperature). Conditions: tags: N-GST (pGEX-6P-1, kept); dsDNA, one strand shown.

Sequence | binding signal | Kd
CGGTGAATGGGGT | 2.27 Kd / Kd of best base at the position | –
CGTTGAATGTGGT | 4.08 Kd / Kd of best base at the position | –
CGTTGAGTGGGGT | 7.68 Kd / Kd of best base at the position | –
CGTTGAATGGGGG | 2.15 Kd / Kd of best base at the position | –
GGTTGAATGGGGT | 1.41 Kd / Kd of best base at the position | –
CATTGAATGGGGT | 1.53 Kd / Kd of best base at the position | –
CGTCGAATGGGGT | 12.4 Kd / Kd of best base at the position | –
CGTTTAATGGGGT | 4.43 Kd / Kd of best base at the position | –
CGTTGAATGCGGT | 7.69 Kd / Kd of best base at the position | –
CGTAGAATGGGGT | 5.55 Kd / Kd of best base at the position | –
CGTTGAATGGGGA | 2.36 Kd / Kd of best base at the position | –
CGTGGAATGGGGT | 17.5 Kd / Kd of best base at the position | –
CGTTGAATGGAGT | 1.79 Kd / Kd of best base at the position | –
AGTTGAATGGGGT | 1.69 Kd / Kd of best base at the position | –
CGTTGAATGGGTT | 1.85 Kd / Kd of best base at the position | –
CGTTGGATGGGGT | 20.4 Kd / Kd of best base at the position | –
CGATGAATGGGGT | 2.02 Kd / Kd of best base at the position | –
CGTTGAAAGGGGT | 8.64 Kd / Kd of best base at the position | –
CGTTGAATGGGCT | 1.86 Kd / Kd of best base at the position | –
CGTTGAATCGGGT | 7.88 Kd / Kd of best base at the position | –

Sequence | binding signal | Kd
CGTTGAATGGTGT | 2.29 Kd / Kd of best base at the position | –
CGTTGAAGGGGGT | 11.1 Kd / Kd of best base at the position | –
CGCTGAATGGGGT | 3.22 Kd / Kd of best base at the position | –
CGTTGAATGGGGC | 2.65 Kd / Kd of best base at the position | –
CGTTGAACGGGGT | 10.1 Kd / Kd of best base at the position | –
CGTTGAATTGGGT | 6.71 Kd / Kd of best base at the position | –
TGTTGAATGGGGT | 1.66 Kd / Kd of best base at the position | –
CGTTGACTGGGGT | 3.64 Kd / Kd of best base at the position | –
CTTTGAATGGGGT | 1.85 Kd / Kd of best base at the position | –
CGTTGAATGGGAT | 1.93 Kd / Kd of best base at the position | –
CCTTGAATGGGGT | 1.89 Kd / Kd of best base at the position | –
CGTTGTATGGGGT | 5.33 Kd / Kd of best base at the position | –
CGTTGATTGGGGT | 8.11 Kd / Kd of best base at the position | –
CGTTGAATGGGGT | – | ~34.1 nM
CGTTGCATGGGGT | 17.1 Kd / Kd of best base at the position | –
CGTTAAATGGGGT | 3.06 Kd / Kd of best base at the position | –
CGTTCAATGGGGT | 1.93 Kd / Kd of best base at the position | –
CGTTGAATAGGGT | 6.64 Kd / Kd of best base at the position | –
CGTTGAATGAGGT | 2.2 Kd / Kd of best base at the position | –
